The campaign covered roughly 63,000 compounds. About 1,100 (1.7%) were called active. This is one part of a sample in which actives are shown more often than they occur. Potency and affinity values are given separately. Unmarked numbers belong to inactive results. Cut-off read from the data, not from the text of the source: active = cytotoxicity above about 50%; inactive = the rest.

This assay can be described thus: HPDE-C7 pancreatic duct cell viability loss – fluorescence, HTS (AID 430).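 Note: cells exposed to compound for 48 hours before viability readout; 0% = vehicle and 100% = reference cytotoxic drug.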 Particulars: HPDE-C7 pancreatic duct cells viability, at 10 µM, stronger effect = higher value.
For the molecule `Cn1cc(Cl)c(C(=O)N2CCN(c3ncccn3)CC2)n1`, the cytotoxicity is 3.1%.

In the case of `O=C(CN1CCCC1)N1c2ccccc2Sc2ccccc21`, the cytotoxicity is -13.6%.

On to `Cc1noc(C)c1CSCC(=O)OCC(=O)Nc1sccc1C#N`, for which the cytotoxicity was 6.1%.

As for `CC(C)CNC(=O)c1c(N)n(/N=C/c2ccccn2)c2nc3ccccc3nc12`, the cytotoxicity is 14.8%.

Regarding `OC1(Cc2ccn[nH]2)CCCCC1`, the cytotoxicity was 17.9%.

As for `COc1ccc(C(=O)N(Cc2ccco2)Cc2cc3cc(C)ccc3[nH]c2=O)cc1OC`, the cytotoxicity is 4.2%.

Regarding `CCOC(=O)N1CCN(C(=O)c2cn(C)c(=O)c3c2c2ccccc2n3C)CC1`, the cytotoxicity was -11.5%.

Consider `CC1(C)CC(=O)C2=C(C1)Oc1ncn(CCCn3ccnc3)c(=N)c1C2c1ccccc1` (stereo unspecified), for which the cytotoxicity was 5.8%.

For `COc1ccc(CNCC(=O)Nc2cc(C)nn2-c2nc(C)cc(C)n2)cc1OC`, the cytotoxicity was 52.9% (active).

In the case of `CCCC(=O)n1nc(-c2ccc(OC)cc2)nc1N`, the cytotoxicity was 11.5%.

Turning to `CCOc1ccc(-c2cc(CCCC(=O)NCc3cccnc3)no2)cc1`, the cytotoxicity was -0.4%.

In the case of `Clc1ccc(OCCn2ccnc2)c(Cl)c1`, the cytotoxicity was -13.9%.

Consider `COc1ccc(N(CC(=O)Nc2cc(Cl)ccc2OC)S(=O)(=O)c2c(C)noc2C)cc1`, for which the cytotoxicity is 73.4% (active).

In the case of `O=C(CN1CCCCC1)Nc1ccccc1NC(=O)CN1CCCCC1`, the cytotoxicity was -13.4%.

On to `CCCCNC(=O)c1sc(=S)n2c1[nH]c(=O)c1ccccc12`, for which the cytotoxicity is 70.3% (active).

`CCC(C)n1cnc2c(c1=O)c1nc3ccccc3nc1n2-c1ccc2c(c1)OCCO2` (stereo unspecified): the cytotoxicity was -13.4%.

`Cc1csc2nc(CCNS(=O)(=O)c3ccc4c(c3)OCCO4)cn12`: the cytotoxicity was 3.5%.

For the molecule `O=C1c2oc3ccc(Br)cc3c(=O)c2C(c2cccnc2)N1Cc1ccco1` (stereo unspecified), the cytotoxicity is -14.2%.

Take `CNS(=O)(=O)c1ccc(NC(=O)C(CCSC)NC(N)=O)cc1` (stereo unspecified): the cytotoxicity was 0.9%.

In the case of `Cc1cccc(N2CCN(C(=O)Cc3c(C(=O)O)[nH]c4ccc(Cl)cc34)CC2)c1C`, the cytotoxicity was 76.3% (active).

Consider `O=S(=O)(c1ccccc1)c1nc(-c2ccccc2)oc1NCc1cccnc1`, for which the cytotoxicity was -3.2%.

In the case of `COCCn1c(SCC(=O)Nc2nnc(C)s2)nnc1-c1cc2ccccc2cc1O`, the cytotoxicity was 7.4%.

Consider `CC(=O)Nc1ccc(S(=O)(=O)NC(CC(=O)N(C)Cc2ccccc2)C(C)C)cc1` (stereo unspecified), for which the cytotoxicity is -7.1%.

Regarding `CCS(=O)(=O)Nc1ccc(Cc2ccncc2)cc1`, the cytotoxicity was -12.1%.

For the molecule `Cc1oc2ccc(OC(=O)N3CCOCC3)cc2c1C(=O)OC(C)C`, the cytotoxicity was -25.5%.

Regarding `Cn1c(=O)c2c(ncn2CC(=O)N2CCCc3ccccc32)n(C)c1=O`, the cytotoxicity was -15.8%.

As to `COc1ccc(-c2nnc(NC(=O)c3ccccc3C)o2)cc1`, the cytotoxicity is 1.9%.

As for `CC1=C(C(=O)Nc2ccccc2)C(c2ccncc2)C(C#N)=C(SCC(=O)NC2CC2)N1` (stereo unspecified), the cytotoxicity was -16.3%.

With `Cc1cc(C)c2c(CN3CCN(C)CC3)cc(=O)oc2c1`, the cytotoxicity is -8.5%.

As to `O=C(NCc1ccco1)c1sc(=S)n2c1[nH]c(=O)c1ccccc12`, the cytotoxicity is 82.7% (active).

For `c1ccc(CN2CCN(c3ncccn3)CC2)nc1`, the cytotoxicity was 6%.

These data come from PubChem BioAssay AID430 (Sanford-Burnham Center for Chemical Genomics, 2006).
